# Tgondii IFNg = T. gondii growth inhibition with IFN-gamma, primary screen, cell-based. Toxoplasma gondii growth in IFN-gamma-treated host cells; hits give low values. activity change, negative = inhibition, % (concentration not given with the values). hit rate 3.8% among 69,000; in the data active means activity change below about -70%, passing the limit was not always enough;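 further: host cells are HeLa cells infected with Toxoplasma gondii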
# * hit, by the source's call; i = inactive; ! = a repeat was not active. The sample as a whole holds a higher share of hits than the screen did.
SMILES,Tgondii IFNg
O=c1cc(-c2ccc(O)cc2)oc2cc(O)cc(O)c12,53
CCn1c(C2CCNCC2)nn(Cc2ncccn2)c1=O,-3
CCC1=N[C@@]2(CC[C@@H]3CN(C(=O)NC4CCCC4)C[C@H]32)C(=O)N1CC,-6
COc1cc(N2CC[C@]3(CCC[C@H](CNS(C)(=O)=O)O3)C2)ncn1,52
O=C(c1ccc(-c2ccccc2)[nH]1)N1CCC(O)(CO)CC1,183
COc1cccc(-n2c(=O)c(C(=O)NCc3ccccc3Cl)c(O)c3cccnc32)c1,-91*
CN1CC2(CCCN(C(=O)c3ncccc3O)C2)OC1=O (stereo unspecified),-2
Nc1ccc(-n2cc(CCO)cn2)cn1,2
CCOC(=O)c1cnc2ccc(C(=O)OC)cc2c1Nc1ccc2c(c1)OCCO2,-72*!
Cc1noc(CN(C)Cc2cc3cc4c(cc3[nH]c2=O)CCC4)n1,-5
CCOC(=O)C1CCN(C(=O)c2oc3ccc4c(c3c2C)C(O)CC2(CCCCC2)O4)CC1 (stereo unspecified),-81*
O=C(Oc1ccc(Oc2ccccc2)cc1)N1CCC(OC(=O)n2ccnc2)CC1,-97*
CC1(C)CC2(CCCN(Cc3nc4c(c(=O)[nH]3)C3(CCCCC3)Cc3ccccc3-4)C2)CCO1 (stereo unspecified),-85*
COc1ccc(C(Nc2ccc(C)cc2)C(=O)NC2CCCCC2)cc1 (stereo unspecified),58
N#Cc1cccc(-c2ccc(C3[C@@H]4CN(C(=O)Cc5ccncc5)C[C@H]3N4)cc2)c1 (stereo partly specified),14
COc1ccc(C)cc1NC(=O)N1CCCC2(C1)Nc1cccnc1NC2=NC1CCCC1 (stereo unspecified),31
Cc1ccc(CC23CN4CC(CN(C4)C2)C3=O)c(C)c1,-6
COCCN1C(=O)N(Cc2cccc3ccccc23)C(=O)C12CCN(Cc1ccsc1)CC2,-65
Cc1occc1C(=O)N1CCOCC2(CCN(Cc3nccn3C)C2)C1 (stereo unspecified),-78*
OC1(C(F)(F)F)CC(c2ccncc2)=NN1 (stereo unspecified),-15
C[C@]12CC[C@@H]3c4ccc(O)cc4CC[C@H]3[C@@H]1CCC2=O,-77*!
O=C(Nc1ccc(-c2nc(-c3ccccc3)co2)cc1)c1ccc(Cl)cc1,49
C[C@H]1CCCCO[C@H](CN(C)Cc2ccncc2)[C@@H](C)CN([C@@H](C)CO)C(=O)c2cc(NS(=O)(=O)c3ccc(Cl)cc3)ccc2O1,-47
COCC1(C(=O)NCCn2c(C)cc3ccccc32)CCC1,12
Cc1cccc(Nc2nc(C(=O)NC3CCCCCCC3)nc3ccccc23)c1,-83*
SMILES,Tgondii IFNg
CN(C)S(=O)(=O)N1CCC[C@]2(C[C@@H](OCC3CC3)CO2)C1,-1
CCCC(=O)Nc1cc(C(=O)NC(C)Cc2ccncc2)ccc1C (stereo unspecified),-1
CCNC(=O)c1ccc(-c2nc(CN3CCN(c4ccccc4)CC3)c(C)o2)cc1,45
Cc1c(N)cccc1Cn1ccc(OCCc2cccs2)cc1=O,29
Cc1ccc(Oc2ncccc2CNC(=O)c2cc3ccccc3[nH]2)cn1,29
COc1ccc(C)cc1-n1cnnc1C1CC(=O)N(C)C1 (stereo unspecified),1
COc1ccc(-c2cccc(-c3noc(C)n3)c2)c(OC)c1OC,-75*
Cc1cnn(Cc2ccccc2Cl)c1NC(=O)c1ncc(F)cc1F,23
COc1ccc(OC)c(C(=O)c2ccc(C(=O)NCC3Cc4cccc(-c5ncccn5)c4O3)cc2)c1 (stereo unspecified),-8
O=C(O)c1c2ccccc2nc2ccccc12,-75*
O=C1Cc2c([nH]c3ccc([N+](=O)[O-])cc23)-c2ccccc2N1,-74*
Cc1ccc(S(=O)(=O)N2CCC3(CCC(C(=O)NCC4CC4)O3)CC2)cc1 (stereo unspecified),-42
CN1CC[C@@]2(CN(Cc3ccco3)C[C@H]2c2ccccc2)C1=O,2
Cc1cccc(-c2ncc(CNCCc3cn4nc(C)sc4n3)cn2)c1,-1
CCCCC(=O)Nc1ccc(NC(=O)Cc2cnc[nH]2)cc1,1
Cc1cc(C)n(Cc2ccc(C(=O)NCCS(=O)(=O)N(C)C)cc2)n1,-1
CCOCCCNC(c1ccccc1)c1ccncc1 (stereo unspecified),3
CCCc1cc(N2CCCC(Nc3ccc4c(c3)OCCO4)C2)nc(C)n1 (stereo unspecified),4
O=S(=O)(c1ccccc1)N1CCN(CC(O)COc2ccc3ccccc3c2)CC1 (stereo unspecified),-83*
CCOc1ccc(CN(C(=O)c2ccc(C3CCCO3)s2)C2CC2)cc1 (stereo unspecified),57
CCc1nc(OCC(=O)N(C)c2ccccc2)c2ccccc2n1,2
CCCCCCCC(=O)OCC(=O)[C@@]1(O)CC[C@H]2[C@@H]3CCC4=CC(=O)CC[C@]4(C)[C@H]3[C@@H](O)C[C@@]21C,-5
Cc1ccc(NC(=O)CC(=O)N2CCCC2c2cc(C(C)C)on2)cc1 (stereo unspecified),2
CCCCC(CC)CNC(=O)CCCCCN1C(=O)c2ccccc2C1=O (stereo unspecified),13
CCc1ccc(NC(=O)Cn2c(=O)cc(C(=O)NC)c3ccccc32)cc1,-1
SMILES,Tgondii IFNg
Cc1cc(F)ccc1S(=O)(=O)NCCc1csc(-c2cccc(F)c2)n1,55
OC1CCN(c2ccnc(N3CCC(O)(c4ccc(Cl)cc4)CC3)n2)C1 (stereo unspecified),-5
CCOCC(=O)NCCc1sc(-c2cccc(F)c2)nc1C,62
Cc1cc(C(=O)N2CCC3(C2)C(=O)N(C(C)C)CCN3CC#N)n[nH]1 (stereo unspecified),-4
Cc1ccc(C2(O)CCN(C(=O)c3ccc4sc(N)nc4c3)CC2)nc1,3
COc1cc(F)ccc1-c1ccccc1NC(=O)CN,-1
CCOC(=O)c1cnc2ccc(C(=O)OC)cc2c1Nc1ccc(C(=O)O)cc1,-47
COc1ccc(-c2cc(C(=O)NCCc3nc4cc(C)c(C)cc4[nH]3)nn2C)cc1,-1
Cc1ccc(C)c(NC(=O)c2c3c(nc4ccccc24)CCCC3)c1,-37
Cc1cnc2c(C(=O)Nc3cccc(CCc4ccncc4)c3)cnn2c1,-31
CCn1ncc(Cl)c1C(=O)N1CCc2c(c(C(=O)O)nn2CC(C)C)C1,7
Cc1ccc(NC(=O)C(=O)NCCc2sc(-c3ccc(F)cc3)nc2C)cc1F,34
COc1ccccc1C(=O)Nc1ccc(-c2nc(Cn3cccn3)c(C)o2)cc1,-25
CC(=O)Nc1ccc(CNC(=O)CN2CCC[C@H]2CN2CCCC2)cc1,-4
Cc1ccccc1CN1C[C@@H]2c3nc(N4CCCC(C)C4)ncc3CS(=O)(=O)[C@H]2C1 (stereo partly specified),-86*
CCN(CC)CCCNC(=O)c1ccc(-c2nc(CN3CCN(c4ccccc4)CC3)c(C)o2)cc1,-104*
COc1ccc(NC(=O)Cn2ncc3c(N4CCC(C)CC4)ncnc32)cc1OC,52
CCN(CC)C(=O)CN1CCC(Cc2cc(NC3CCCC3)nc(C)n2)CC1,-17
Cc1ccc(-c2nc3cnccn3c2NCCC(=O)NC2CCN(C)CC2)cc1,53
O=C(Cn1c(=O)cc(C(=O)N2CCc3ccccc3C2)c2ccccc21)NCc1ccc2c(c1)OCO2,-8
N#Cc1cccc(CN2CCC3(CC2)N=C(C2CC2)NO3)c1,105
CC(=O)N1CC(=O)N(c2ccccc2)CC12CCN(CC1CCOCC1)C2 (stereo unspecified),-86*
CCOc1ccc2nc(SCc3ccccc3)c(C#N)cc2c1,-103*
Cc1noc(C)c1NC(=O)Nc1ccc2c(c1)C(=O)N([C@@H](C)CO)C[C@H](C)[C@H](CN(C)S(=O)(=O)c1cccs1)OCCCC[C@@H](C)O2,328
CNS(=O)(=O)c1ccc(CN(C)CCOc2ccc(C)cc2C)cc1,44
Clc1ccccc1CSc1nc(NC2CCCCC2)c2ccccc2n1,-51

# High-throughput results as filed in PubChem.
